Compounds without any hit were thinned out: in the full panel of roughly 83,000, 20% have a hit.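 Activity criterion: percent growth below 10, measured after cells in 96-well plates were exposed to a single compound concentration for 48 hours.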 Values without a mark were called inactive. Active and inactive are the calls of the source.

Some test systems named below: SR leukemia; RPMI-8226 leukemia; OVCAR-8 ovarian; OVCAR-5 ovarian; OVCAR-4 ovarian; SK-OV-3 ovarian; IGROV1 ovarian; OVCAR-3 ovarian; HS 578T breast; NCI/ADR-RES ovarian; T-47D breast; MDA-MB-435 melanoma; SW-620 colon; MCF7 breast; HCT-116 colon; HCC-2998 colon; KM12 colon; BT-549 breast.
What all share (assay): NCI-60 one-dose screen, 48 h (100 = growth as untreated, 0 = no growth, -100 = all killed)
Conditions in all cases: 10 µM unless noted

As to `CS(=O)(=O)Nc1cc(-c2ccc3ncc(C#N)c(N[C@H](CO)c4ccccc4)c3c2)cnc1Cl`, the growth in the assay on SR leukemia was 20.7%; in the assay on RPMI-8226 leukemia, 64.2%; in the assay with OVCAR-8 ovarian it was 56.2%; in the assay on OVCAR-5 ovarian, 74.1%; with OVCAR-4 ovarian, 54%; with SK-OV-3 ovarian, 81.1%. Further, the growth was 3.75% (active) in the assay with IGROV1 ovarian; 24% in the assay on OVCAR-3 ovarian; 13.7% in the assay on HS 578T breast; 97.8% in the assay with NCI/ADR-RES ovarian; 28.3% with T-47D breast; 47.2% in the assay with MDA-MB-435 melanoma. Besides, the growth in the assay on SW-620 colon is 26.6%; with MCF7 breast, 17.7%; with HCT-116 colon it was 25.7%; in the assay with HCC-2998 colon, 42.1%; in the assay with KM12 colon, 70.2%.

On to `C[C@@H](Nc1ncnc2ccc(-c3cnc(Cl)c(NS(C)(=O)=O)c3)cc12)c1ccccc1`, for which the growth in the assay on SR leukemia was 47.6%; in the assay with RPMI-8226 leukemia, 23.9%; in the assay with OVCAR-8 ovarian, 75.9%; with OVCAR-5 ovarian, 38.4%; in the assay on OVCAR-4 ovarian, 58.3%; with SK-OV-3 ovarian, 55.6%. The growth with IGROV1 ovarian was 3.14% (active); with OVCAR-3 ovarian, 44.6%; with HS 578T breast, 27.1%; in the assay on NCI/ADR-RES ovarian it was 85%; in the assay on T-47D breast, 9.4% (active); in the assay with MDA-MB-435 melanoma it was 60.9%. Further, the growth in the assay on SW-620 colon is 67.7%; in the assay with MCF7 breast it was 21.3%; with HCT-116 colon, 61%; in the assay on KM12 colon it was 89.3%.

Consider `C[C@@H](Nc1c(C#N)cnc2ccc(-c3cnc(Cl)c(NS(C)(=O)=O)c3)cc12)c1ccccc1`, for which the growth in the assay with SR leukemia was -14.1% (active); with RPMI-8226 leukemia, -34.9% (active); in the assay on OVCAR-8 ovarian, 16.3%; with OVCAR-5 ovarian it was 4.76% (active); with OVCAR-4 ovarian it was 0.536% (active); in the assay on SK-OV-3 ovarian, -7.04% (active). Further, the growth in the assay with IGROV1 ovarian was -30.4% (active); in the assay with OVCAR-3 ovarian it was 4.33% (active); in the assay on HS 578T breast it was -15.9% (active); in the assay with NCI/ADR-RES ovarian, 31.5%; in the assay on T-47D breast, 0.239% (active); with MDA-MB-435 melanoma it was 8.87% (active). Further, the growth in the assay with SW-620 colon is 9.39% (active); with MCF7 breast it was 6.51% (active); with HCT-116 colon it was 4.05% (active); with HCC-2998 colon, 16.7%; in the assay with KM12 colon it was 15.1%.

Turning to `Cc1cc(C)n(C(=O)c2sc(=S)n(-c3ccccc3)c2N=Nc2c(N)n[nH]c2N)n1`, the growth is 86.4% in the assay on SR leukemia; 108% in the assay on RPMI-8226 leukemia; 101% in the assay with OVCAR-8 ovarian; 101% with OVCAR-5 ovarian; 115% with OVCAR-4 ovarian; 109% in the assay on SK-OV-3 ovarian. For the same compound, the growth in the assay on IGROV1 ovarian was 99.8%; in the assay on OVCAR-3 ovarian it was 119%; with HS 578T breast, 113%; in the assay with NCI/ADR-RES ovarian, 115%; in the assay on BT-549 breast it was 107%; in the assay with MDA-MB-435 melanoma, 104%. For the same compound, the growth was 102% in the assay on SW-620 colon; 96.7% with MCF7 breast; 100% in the assay with HCT-116 colon; 110% with HCC-2998 colon; 107% with KM12 colon.

As for `N#Cc1cccc(/C(N)=N/C(N)=N/c2nc3ccccc3s2)c1`, the growth with SR leukemia is 26.2%; in the assay with RPMI-8226 leukemia, 8.74% (active); with OVCAR-8 ovarian, 35%; with OVCAR-5 ovarian it was 62.3%; with OVCAR-4 ovarian, 91.7%; in the assay on SK-OV-3 ovarian it was 41.6%. Also, the growth in the assay with IGROV1 ovarian is 36.6%; in the assay on OVCAR-3 ovarian it was 20.6%; in the assay on HS 578T breast, 23%; with NCI/ADR-RES ovarian, 14.3%; in the assay on BT-549 breast, 49.3%; in the assay with MDA-MB-435 melanoma, -39% (active). Besides, the growth in the assay on SW-620 colon was 22.9%; in the assay on MCF7 breast, 23.1%; in the assay on HCT-116 colon, 24%; in the assay on HCC-2998 colon it was 55.7%; in the assay with KM12 colon, 24.6%.

On to `O=S(=O)(NCCNc1nccc(-n2cnc3ccccc32)n1)c1ccc(Br)cc1`, for which the growth in the assay on SR leukemia was 75.1%; in the assay on RPMI-8226 leukemia it was 79.7%; in the assay with OVCAR-8 ovarian, 95.6%; in the assay on OVCAR-5 ovarian it was 94%; with OVCAR-4 ovarian it was 82.2%; with SK-OV-3 ovarian it was 99.9%. Also, the growth is 90.7% in the assay on IGROV1 ovarian; 103% in the assay on OVCAR-3 ovarian; 85.7% in the assay on HS 578T breast; 97.6% in the assay with NCI/ADR-RES ovarian; 115% in the assay with BT-549 breast; 108% in the assay on MDA-MB-435 melanoma. Besides, the growth in the assay on SW-620 colon was 110%; in the assay on MCF7 breast it was 78.4%; with HCT-116 colon, 99.8%; in the assay on HCC-2998 colon it was 103%; in the assay with KM12 colon it was 85.4%.

As to `NC(N)=Nc1ccc(Oc2cccc(Nc3ccc(Cl)c(C(F)(F)F)c3)c2)cn1`, the growth with SR leukemia is -54.6% (active); with RPMI-8226 leukemia it was -29.6% (active); in the assay on OVCAR-8 ovarian, -66% (active); in the assay with OVCAR-5 ovarian it was -64% (active); in the assay with OVCAR-4 ovarian it was 6.69% (active); with SK-OV-3 ovarian, 36.8%. Besides, the growth in the assay on IGROV1 ovarian was -38.2% (active); in the assay on HS 578T breast, -2.57% (active); in the assay on NCI/ADR-RES ovarian, 53.6%; with T-47D breast it was 15.1%; with BT-549 breast, 16.5%; with MDA-MB-435 melanoma, -86.2% (active). In addition, the growth with SW-620 colon is -69.8% (active); in the assay on MCF7 breast it was -60.3% (active); in the assay on HCT-116 colon, -69.4% (active); with HCC-2998 colon it was -86.1% (active); with KM12 colon it was -81.8% (active).

On to `CC(=O)Nc1cccc(Nc2nc(N[C@H](C)c3ccccc3)c3ccccc3n2)c1`, for which the growth was -7.47% (active) in the assay on SR leukemia; -20.3% (active) in the assay on RPMI-8226 leukemia; 74.8% in the assay on OVCAR-8 ovarian; 70.6% in the assay on OVCAR-5 ovarian; 34.9% in the assay with OVCAR-4 ovarian; 94.8% with SK-OV-3 ovarian. In addition, the growth was 51.8% with IGROV1 ovarian; 55.9% in the assay on OVCAR-3 ovarian; 80.5% in the assay with HS 578T breast; 39.1% with NCI/ADR-RES ovarian; 24.3% in the assay with MDA-MB-435 melanoma; 61.5% with SW-620 colon. For the same compound, the growth in the assay on MCF7 breast is 27.8%; with HCT-116 colon it was 31%; in the assay on HCC-2998 colon, 88.7%; in the assay on KM12 colon it was 55.9%.

With `O=C1/C(=C/C=C/c2ccco2)SC(=S)N1C1CCCCC1`, the growth in the assay with SR leukemia was 82.2%; in the assay on RPMI-8226 leukemia, 100%; in the assay with OVCAR-8 ovarian, 97.4%; in the assay on OVCAR-5 ovarian, 94%; in the assay with OVCAR-4 ovarian it was 95.3%; with SK-OV-3 ovarian, 104%. Further, the growth is 101% in the assay with IGROV1 ovarian; 101% with HS 578T breast; 99% with NCI/ADR-RES ovarian; 68.8% with T-47D breast; 111% in the assay with BT-549 breast; 85.3% in the assay on MDA-MB-435 melanoma. Also, the growth in the assay with SW-620 colon is 92.2%; in the assay with MCF7 breast, 54.3%; in the assay with HCT-116 colon, 99.8%; with HCC-2998 colon it was 97.3%; in the assay with KM12 colon, 96.9%.

For the origin of these results see PubChem BioAssay (NCI).
